# Assay results from PubChem BioAssay AID1259374 (The Scripps Research Institute Molecular Screening Center, 2018).
# The whole screen tested about 650,000 compounds, of which about 5,900 (0.91%) were called active. Only a selection was taken, and actives are over-represented in it overall. Unmarked numbers belong to inactive results. No stated cut-off is given here; in the data, active means inhibition above about 50%; inactive means the rest.
# Target: Microphthalmia-associated transcription factor (Homo sapiens) (UniProt O75030)
# Sequence (O75030 whole entry, looked up): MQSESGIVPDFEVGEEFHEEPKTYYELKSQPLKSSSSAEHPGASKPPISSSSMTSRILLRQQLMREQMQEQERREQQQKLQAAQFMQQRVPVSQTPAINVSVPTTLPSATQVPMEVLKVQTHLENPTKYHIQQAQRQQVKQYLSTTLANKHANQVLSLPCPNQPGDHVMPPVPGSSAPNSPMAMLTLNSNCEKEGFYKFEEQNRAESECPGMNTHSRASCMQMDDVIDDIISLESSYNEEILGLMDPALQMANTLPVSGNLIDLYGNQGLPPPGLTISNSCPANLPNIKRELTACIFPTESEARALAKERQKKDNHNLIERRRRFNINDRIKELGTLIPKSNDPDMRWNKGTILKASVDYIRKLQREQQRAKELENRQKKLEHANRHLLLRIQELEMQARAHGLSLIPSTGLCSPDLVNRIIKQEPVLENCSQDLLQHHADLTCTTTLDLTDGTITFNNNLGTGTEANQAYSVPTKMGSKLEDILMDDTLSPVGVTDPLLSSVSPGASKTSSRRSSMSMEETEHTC
# Assay: MITF inhibitors, primary screen, biochemical, AlphaScreen, human (AID 1259374);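 further: 0% = vehicle wells with protein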
# Conditions: AlphaScreen MITF homodimerization, bead proximity signal; at 2.6 µM; hits give high values
row,SMILES,inhibition
1,COc1cccc(CN2CCN(Cc3ccccc3OC)CC2)c1,7.82%
2,CCN1CCN(Cc2ccc3ccccc3c2)CC1,3.25%
3,O=[N+]([O-])c1ccc(O)c(CN2CCN(c3ccccc3)CC2)c1,9.43%
4,COc1cccc(-n2c(/C=C/c3cccnc3)nc3ccccc3c2=O)c1,-8.02%
5,OC(CNC1CN2CCC1CC2)COc1cccc2ccccc12 (configuration not stated),18.3%
6,COc1cccc(CN2CCN(Cc3ccccc3F)CC2)c1,75.4% (active)
7,O=[N+]([O-])c1ccc(N2CCCCC2)c2cccnc12,27.4%
8,Cc1ccccc1OCC(=O)N1CCN(CCNC(=O)c2ccc3c(c2)OCO3)CC1,-3.05%
9,Cn1ccnc1C1(O)CC2CCC(C1)N2CC(=O)N1CCc2ccccc2C1 (configuration not stated),9.08%
10,CC(C)N1CCN(Cc2ccccc2)CC1,41%
11,CN1CCC(N(C)c2ncnc3scc(-c4ccc(Cl)cc4)c23)CC1,51.4% (active)
12,O=C1NC(=S)N(Cc2ccco2)C(=O)/C1=C\c1ccc(-c2ccc([N+](=O)[O-])cc2)o1,89.9% (active)
13,Cn1c(SCCOC(N)=O)nnc1-c1ccc([N+](=O)[O-])cc1,5.78%
14,COc1ccccc1CN1CCN(Cc2ccc(Br)cc2)CC1,77.5% (active)
15,C=CCN1C(=O)NC(=O)/C(=C/c2ccc3c(c2)OCO3)C1=O,11.9%
16,CN1CN/C(=N\[N+](=O)[O-])N(Cc2ccco2)C1,-9.51%
17,CCC(=O)c1ccc(N2CCN(C)CC2)c(F)c1,-2.65%
18,CCN1CCN(Cc2ccc(F)cc2F)CC1,1.97%
19,Cc1ccc(CN2CCN(Cc3ccccc3[N+](=O)[O-])CC2)cc1,59.3% (active)

row,SMILES,inhibition
1,CCN1CCc2nc3ccccc3c(C(=O)O)c2C1,61.5% (active)
2,COc1ccc(CN2CCN(CCO)CC2)c(OC)c1OC,-8.5%
3,Fc1cccc(Cl)c1CNC1CN2CCC1CC2 (configuration not stated),2.47%
4,CC12CCC(=O)C=C1CC[C@@H]1[C@@H]2CCC2(C)[C@@H](O)CC[C@@H]12 (some centres not stated),3.34%
5,COc1ccccc1CN1CCN(C(=O)Cc2ccccc2)CC1,57.1% (active)
6,CS(=O)(=O)Nc1ccc(C#N)c(Cl)c1,-2.59%
7,COc1ccc(CN2CCN(c3ccccc3F)CC2)c(OC)c1,14%
8,Cc1cccc(-n2c(CN3C(=O)c4ccccc4C3=O)nc3ccccc3c2=O)c1,8.78%
9,CCCN1CCN(C(=O)Cc2nc(-c3ccc(OC)cc3)no2)CC1,1.81%
10,Cc1nn(CC(=O)N2CCC3(CC2)OCCO3)c(=O)c2cccn12,-10.4%
11,CN1CCN(Cc2ccc(F)cc2)CC1CCO (configuration not stated),-5.75%
12,Cc1ccccc1N1C(=O)NC(=O)/C(=C\c2cc(C)n(-c3ccccc3C(=O)O)c2C)C1=O,15.6%
13,COc1cc(NC(=O)CCc2nc(C3=CCN(C)CC3)no2)cc(OC)c1OC,51.6% (active)
14,Fc1ccc(N2CCN(Cc3ccccc3F)CC2)cc1,12.7%
15,CN1CCN(c2cc3[nH]c(=S)[nH]c3cc2F)CC1,-8%
16,CCCCn1c(C)c(C(=O)OCC)c2cc(OC(=O)COc3ccccc3)c3ccccc3c21,-5.32%
17,COc1ccc(CNCCc2c[nH]c3ccccc23)cc1OC,13.6%
18,CC(c1ccccc1F)n1cc(C(=O)NC2CC2)nn1 (configuration not stated),-9.15%
19,Cc1cnc2nc3c(cc2c1)CN(Cc1cccnc1)CC3,-8.7%

row,SMILES,inhibition
1,CCOC(=O)C1=C(N)Oc2cc(C)n(CC)c(=O)c2C12C(=O)N(CC(C)C)c1ccccc12 (configuration not stated),4.18%
2,CCCC1=C(C(=O)OC)C2(C(=O)Nc3ccccc32)C(C(=O)OCC)=C(N)O1 (configuration not stated),12%
3,Clc1ccc(CN2CCN(Cc3ccc(Cl)cc3)CC2)cc1,31.9%
4,c1cncc(CNCCc2c[nH]c3ccccc23)c1,84% (active)
5,Cc1cccc(OCC(=O)N2CCN(Cc3ccccc3)CC2)c1C,13%
6,O=C1CN=C(c2ccc(Br)cc2)c2cc(Br)ccc2N1,-2.48%
7,CCc1nc2ccccc2c(=O)n1-c1ccccc1,10.7%
8,CCOC(=O)C1C2NC(=S)NC1(C)Oc1c(OCC)cccc12 (configuration not stated),-1.57%
9,COc1cccc(CN2CCN(C(=O)COc3ccccc3)CC2)c1OC,43.9%
10,CCC(C)N1CCN(Cc2ccc(SC)cc2)CC1 (configuration not stated),65.1% (active)
11,FC1CC2C(Cl)C1NC2(C(F)(F)F)C(F)(F)F (configuration not stated),-5.25%
12,COc1ccc(CN2CCN(Cc3ccccc3)CC2)cc1C,50.8% (active)
13,O=C1NC(=S)NC(=O)C1=Cc1ccc(OCc2ccccc2)c(C(=O)O)c1,18.7%
14,Fc1ccc(CN2CCN(c3ccccc3)CC2)cc1F,40.2%
15,O=[N+]([O-])c1ccc(CNCCc2c[nH]c3ccccc23)cc1,25.3%
16,CCNC(=S)N1CC2CC(C1)c1cccc(=O)n1C2 (configuration not stated),-9.28%
17,CN1C(=O)C(=Cc2cn(CC(=O)NCc3ccco3)c3ccccc23)C(=O)N(C)C1=O,0.24%
18,COc1cc(CN2CCN(c3ccccc3)CC2)cc(OC)c1,5.15%
19,CC(Cc1cccc(C(F)(F)F)c1)N1CCOCC1 (configuration not stated),12.7%
